Compounds without any hit were thinned out: in the full panel of roughly 83,000, 20% have a hit.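 Compound tested at a single concentration for 48 hours in 96-well plates; a percent growth value below 10 was scored as active.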 Values without a mark were called inactive. Calls of active or inactive are those of the source.

The values that follow come from PubChem BioAssay (NCI).

Common to all, as to assay: NCI-60 one-dose screen, 48 h (100 = growth as untreated, 0 = no growth, -100 = all killed)
Conditions in all cases: 10 µM unless noted

Assay [1] concerns HCT-15 colon.
In assay [2] the test system is HT29 colon.
Assay [3] has as its system SNB-75 CNS.
Assay [4] concerns SNB-19 CNS.
Assay [5] concerns U251 CNS.
Assay [6] concerns PC-3 prostate.
Assay [7] deals with SK-MEL-5 melanoma.
Assay [8] relates to UACC-62 melanoma.
Assay [9] deals with LOX IMVI melanoma.
For assay [10], the system named is SK-MEL-28 melanoma.

Regarding `Cc1ccc(N2C3c4ccccc4N(S(=O)(=O)c4ccc(C)cc4)C2c2ccccc2N3S(=O)(=O)c2ccc(C)cc2)cc1`, the growth in assay [1] is 94.9%; in assay [2], 101%; in assay [3], 89.5%; in assay [4], 111%; in assay [5], 91.8%; in assay [6], 90.4%. In addition, the growth in [7] was 103%; in [8] it was 99.6%; in assay [9], 98.7%; in assay [10] it was 99.3%.

Turning to `CNC(=O)c1cc(Oc2ccc(NC(=O)c3nc(S(C)(=O)=O)n(C)c3-c3ccc(F)cc3)cc2)ccn1`, the growth in assay [1] is 57.8%; in assay [2] it was 71.9%; in assay [3], 43%; in assay [4], 85%; in assay [5], 76.1%; in [6], 64.1%. Also, the growth in assay [7] is 73.8%; in [8], 62%; in assay [9], 62.4%; in assay [10], 95.7%.

For `CCOc1ccc([C@@H]2[C@@H](Oc3ccccc3)C(=O)N2c2cc(OC)c(OC)c(OC)c2)cc1`, the growth in assay [1] is 10.8%; in assay [2], 5.82% (active); in assay [3], 65.6%; in assay [4], 35.4%; in assay [5] it was 21.7%; in assay [6], 25.6%. For the same compound, the growth in assay [7] is -18.7% (active); in assay [8], 26%; in assay [9] it was 26.7%; in assay [10] it was 64.8%.

As to `COc1ccc([C@@H]2[C@@H](Oc3ccccc3)C(=O)N2c2cc(OC)c(OC)c(OC)c2)cc1F`, the growth in assay [1] is 12.7%; in assay [2], -6.94% (active); in assay [3], 61.4%; in [4], 19.9%; in assay [5], 4.18% (active); in assay [6], 20.7%. Also, the growth in assay [7] is -15.1% (active); in assay [8] it was 0.0629% (active); in [9] it was 14%; in assay [10], 48.9%.

Turning to `CCCCCCCCCCCCCCC(C(=O)OCC)C(=O)OCC`, the growth in assay [1] was 99.5%; in assay [2], 115%; in assay [3], 94.7%; in assay [4], 102%; in assay [5] it was 104%; in assay [6] it was 108%. The growth in assay [7] is 99.3%; in assay [8] it was 101%; in [9] it was 119%; in assay [10], 102%.

For the compound `Fc1ccc(-c2ccnc3nc(-c4ccncc4)nn23)cc1`, the growth in assay [1] was 103%; in assay [2], 97.3%; in assay [3], 90.1%; in [4], 112%; in [5] it was 104%; in [6] it was 97.2%. Besides, the growth in assay [7] was 106%; in assay [8], 116%; in [9], 100%; in [10], 111%.

For `Nc1ncnc2c1N=C(c1ccc(F)cc1)CC(c1sc(Cl)nc1Cl)N2` (stereo not given), the growth is 102% in [1]; 92.2% in [2]; 74% in assay [3]; 92.9% in [4]; 84.7% in [5]; 79.5% in [6]. The growth in [7] was 92%; in assay [8], 94.5%; in assay [9], 93%; in assay [10], 102%.

For the compound `Fc1ccc2nc(-c3ccc(-c4noc(-c5ccc(Cl)cc5)n4)cc3)[nH]c2c1`, the growth in [1] was 109%; in assay [2] it was 103%; in assay [3], 110%; in assay [4], 110%; in assay [5] it was 103%; in [6], 102%. Further, the growth in assay [7] is 104%; in [8], 113%; in [9], 104%; in assay [10], 128%.

Take `CCCNC(=S)N/N=C(\C)c1ccccn1`: the growth in assay [1] was 28.5%; in [2], 37.2%; in assay [3], 74.2%; in [4], 38.4%; in assay [5], 21.7%; in [6], 26.7%. Also, the growth in assay [7] was 22.4%; in assay [8], 11.1%; in assay [9] it was 9.29% (active); in [10], 52.4%.

As to `COc1cc(C2=NOC(c3cc(OC)c(OC)c(OC)c3)C2)ccc1OCCCCOc1cc2c(cc1OC)C(=O)N1CCC[C@H]1C=N2` (stereo not given in full), the growth in assay [1] was 4.27% (active); in assay [2] it was -12.3% (active); in assay [3], -87.7% (active); in [4], -9.51% (active); in assay [5], -9.51% (active); in [6], -2.09% (active). The growth in assay [7] is -85.3% (active); in assay [8] it was -76.6% (active); in [9], -68.6% (active); in [10], -66.1% (active).

On to `Cc1nc2ccc(Nc3nc(Cl)nc(N4CCOCC4)n3)cc2n1Cc1ccccc1`, for which the growth in assay [1] was 76.9%; in assay [2] it was 96%; in assay [3], 51.2%; in [4] it was 94.6%; in [5] it was 90.5%; in assay [6] it was 87.1%. Moreover, the growth in assay [7] is 89.5%; in assay [8], 92.3%; in [9] it was 67.7%; in assay [10], 82.8%.

For `COc1ccc(/C=C/C(=O)c2ccc(NC(=O)CSc3nnc(-c4ccc(OC)cc4)n3-c3ccccc3)cc2)cc1`, the growth in assay [1] is 96.4%; in [2], 103%; in assay [3], 91.7%; in assay [4] it was 94.1%; in assay [5] it was 87.1%; in assay [6] it was 106%. For the same compound, the growth in assay [7] is 95.1%; in [8] it was 89.4%; in [9], 102%; in assay [10] it was 106%.

For `O=Cc1ccc2nc(C(Cl)(Cl)Cl)ccc2c1`, the growth was 101% in [1]; 102% in assay [2]; 99.9% in [3]; 102% in [4]; 92.8% in assay [5]; 98.4% in [6]. Also, the growth is 95% in [7], 106% in assay [8], 96.1% in assay [9] and 105% in assay [10].

Consider `C[C@@H](C[C@H](CC1CC1)c1ccccc1)c1ccc2ccccc2c1`, for which the growth in [1] was 107%; in [2], 105%; in assay [3], 85%; in [4], 101%; in [5], 101%; in assay [6], 98.9%. For the same compound, the growth in assay [7] is 99.9%; in [8], 103%; in [9], 98.4%; in [10], 107%.
